# Assay results from PubChem BioAssay (NCI).
# The panel holds about 83,000 compounds, 20% with a hit somewhere; the sample as a whole holds those more often.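 Assay: single dose, 48 h. Readout: percent growth (0 = no net growth; negative = cell death). Active: <10.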 Active and inactive are the calls of the source.
# System: MDA-MB-468 breast
# Assay: NCI-60 one-dose screen, 48 h (100 = growth as untreated, 0 = no growth, -100 = all killed)
# Settings: 10 µM unless noted
row,SMILES,growth
1,COc1ccc(-c2cc(-c3ccc(Nc4nc(Nc5ccccc5)nc(Nc5ccc(Cl)cc5)n4)cc3)nc(N)c2C#N)cc1,-31.1% (active)
2,CCOc1ccc(NC(=O)c2ccoc2COc2ccccc2)cc1,113% (inactive)
3,CCOC(=O)c1nc(Nc2ccc(C(C)=O)cc2)sc1C,96.9% (inactive)
4,CCN(CCO)CCCOc1ccc2c(Nc3cc(CC(=O)Nc4cccc(F)c4)[nH]n3)ncnc2c1,36.7% (inactive)
5,CC(=O)c1nn(-c2ccccc2)/c(=N\N=C\c2coc3ccc(F)cc3c2=O)s1,115% (inactive)
6,CCN1CCN(c2nc(C)cc(N(CCCNc3ccnc4cc(Cl)ccc34)Cc3ccc4c(c3)OCO4)n2)CC1,-33.5% (active)
7,O=C(N/N=C\c1ccccc1S(=O)(=O)O)N/N=C/c1ccccc1S(=O)(=O)O,101% (inactive)
8,CNCCNc1nc2ccccc2c2c(=O)c3cc(F)ccc3sc12,51.6% (inactive)
9,C/C(=N/N)c1nnn(-c2ccc(Br)cc2)c1C,94.8% (inactive)
10,CC[C@H](Nc1ncnc2nc[nH]c12)c1nc2cccc(F)c2c(=O)n1-c1ccccc1,3.98% (active)
11,Cc1nc2cc(Nc3nc(Nc4ccc(F)cc4)nc(N4CCCC4)n3)ccc2n1Cc1ccccc1,-63.3% (active)
12,COc1cc(OC)c(/C=C/C(=O)c2c(O)cc(OC)c(C3CCN(C)CC3)c2OC)c(OC)c1,-91.1% (active)
13,CN[C@]12CC3(C=CC(=O)C=C3)O[C@@]1(Cc1ccc(OC)cc1)N(C)C(=O)N2,36.4% (inactive)
14,O=c1c2cc(F)ccc2sc2c(NCCCN3CCCC3)nc3ccccc3c12,-13.7% (active)
15,Cc1nc(Nc2ccc(S(=O)(=O)Nc3cc(C)on3)cc2)c2ccccc2n1,104% (inactive)
16,NC(N)=NC1CCCCC1,88.8% (inactive)
17,COc1ccc(/C(C)=C(\c2ccc(Cl)cc2)c2ccc(OCCCN(C)C)cc2)cc1,82.7% (inactive)
18,Cc1ccc(Cc2ccc(C)cc2)cc1,96.8% (inactive)
19,CCCCOc1nc2ccc(C)cc2cc1/C=C/C(=O)/C=C(O)/C=C/c1cc2cc(C)ccc2nc1OCCCC,104% (inactive)
20,O=C(/C=C1\C=CN(CCCCO)c2ccccc21)n1ccc2ccccc21,98% (inactive)
21,Cc1ccc(NC(=O)/C=C/c2ccc(OCCCOc3ccc4c(C)cc(=O)oc4c3)cc2)cc1,77.5% (inactive)
22,COc1ccc(-c2nnc(NC(=O)CN3CCN(c4cc5c(cc4F)c(=O)c(C(=O)O)cn5C4CC4)CC3)s2)cc1OC,93% (inactive)
23,CC(C)OC(C(=O)O)c1ccccc1 (stereo not given),113% (inactive)
24,Cc1cc(Br)nnc1Br,101% (inactive)
25,Cc1cccc(/C=C2\N=C(c3ccccc3)N(c3ccc(S(N)(=O)=O)cc3)C2=O)c1,99.2% (inactive)
